Assay results taken from PubChem BioAssay (NCI).
Values joined by “and” are separate entries in the source; they are usually repeats but may differ in a detail not shown here. Identical values can stand only once. The panel holds about 83,000 compounds, 20% with a hit somewhere; the sample as a whole holds those more often.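 How to read the values: 0–100, growth inhibition (40 = 60% inhibited); 0, no net growth; -100 to 0, cell death (-40 = 40% of starting cells died; -100 = all dead).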 Active and inactive are the calls of the source. Rule for the calls: active = growth percent below 10; inactive = the rest.

Tests used:
Experiment in all cases: NCI-60 one-dose screen, 48 h (100 = growth as untreated, 0 = no growth, -100 = all killed)
NCI-H23 lung = conditions: 10 µM
NCI-H226 lung = conditions: 10 µM
NCI-H322M lung = conditions: 10 µM
HOP-62 NSCLC = conditions: 10 µM
NCI-H460 lung = conditions: 10 µM
HOP-92 NSCLC = conditions: 10 µM
NCI-H522 lung = conditions: 10 µM unless noted
A549/ATCC NSCLC = conditions: 10 µM
786-0 renal = conditions: 10 µM
COLO 205 colon = conditions: 10 µM

SMILES | growth (NCI-H23 lung) | growth (NCI-H226 lung) | growth (NCI-H322M lung) | growth (HOP-62 NSCLC) | growth (NCI-H460 lung) | growth (HOP-92 NSCLC) | growth (NCI-H522 lung) | growth (A549/ATCC NSCLC) | growth (786-0 renal) | growth (COLO 205 colon)
COC(=O)C1=COC(C)C2C[n+]3ccc4c([nH]c5ccccc54)c3CC12 (stereo unspecified) | 103% (inactive) and 88.6% (inactive) | 87.1% (inactive) and 71.2% (inactive) | 107% (inactive) and 95.9% (inactive) | 94.7% (inactive) and 88.3% (inactive) | 113% (inactive) and 95.1% (inactive) | 92.2% (inactive) and 75.9% (inactive) | 99.2% (inactive) and 76.1% (inactive) | 103% (inactive) and 76.7% (inactive) | 102% (inactive) and 107% (inactive) | 
CO[C@H](C(=O)[C@@H](O)[C@@H](C)O)[C@@H]1Cc2cc3cc(OC4CC(OC5CC(O)C(O)C(C)O5)C(O)C(C)O4)c(C)c(O)c3c(O)c2C(=O)[C@H]1OC1CC(OC2CC(OC3CC(C)(O)C(O)C(C)O3)C(O)C(C)O2)C(O)C(C)O1 (stereo partly specified) | -28.9% (active) | 10.8% (inactive) |  | 7.51% (active) | 2.6% (active) | -1.5% (active) | -44.7% (active) | 2.67% (active) | 2.93% (active) | 
O=C(C(=Cc1ccccc1)C(=O)c1ccccc1)c1ccccc1 | 66.7% (inactive) and 95.2% (inactive) | 68.4% (inactive) and 97.7% (inactive) |  | 102% (inactive) | 33.3% (inactive) and 96.3% (inactive) | 65.7% (inactive) and 84.3% (inactive) | 75.2% (inactive) and 68.9% (inactive) | 81.6% (inactive) and 83.1% (inactive) | 73.5% (inactive) and 97.3% (inactive) | 
N=S(c1ccccc1[N+](=O)[O-])c1ccccc1[N+](=O)[O-] | 83.9% (inactive) | 52.7% (inactive) | 93.4% (inactive) | 124% (inactive) |  | -1.88% (active) | -77.5% (active) | 90.3% (inactive) | 39.7% (inactive) | 
CC1=CC(C)=Nc2ccc(Cl)cc2N1 | 94.1% (inactive) | 97.6% (inactive) |  | 105% (inactive) | 101% (inactive) | 96.9% (inactive) | 103% (inactive) | 114% (inactive) | 106% (inactive) | 
COc1cccc2c1C(=O)c1c(O)c3c(c(O)c1C2=O)C[C@@](O)(C(C)=O)C[C@@H]3OC1CC(N)C(O)C(C)O1 (stereo partly specified) | -40.5% (active) | -6.94% (active) |  | -26.1% (active) | -25.3% (active) | -25.2% (active) | -52% (active) | -29.9% (active) | -18.5% (active) | 
Clc1ccc(/C=C/c2ccccn2)c(Cl)c1 | 93.7% (inactive) | 97.1% (inactive) | 85.5% (inactive) | 96.2% (inactive) |  | 84% (inactive) | 81.2% (inactive) | 90% (inactive) | 105% (inactive) | 94.7% (inactive)
NC(=O)SCC(=O)NNc1ccccc1 | 112% (inactive) | 93.1% (inactive) |  | 93.8% (inactive) | 98.8% (inactive) | 92.2% (inactive) | 85.2% (inactive) | 85.3% (inactive) | 108% (inactive) | 
COc1c(O)cc2oc3cc(O)c(CC=C(C)C)c(O)c3c(=O)c2c1CC=C(C)C | 54.6% (inactive) | 72.9% (inactive) |  | 75.7% (inactive) | 28.4% (inactive) | 77% (inactive) | 60.4% (inactive) | 54.3% (inactive) | 78.4% (inactive) | 
COc1ccc(CC(=O)c2ccc(O)cc2O)cc1 | 104% (inactive) | 133% (inactive) | 122% (inactive) | 88.4% (inactive) |  | 94.4% (inactive) | 4.52% (active) | 109% (inactive) | 96.5% (inactive) | 207% (inactive)
Nc1ccc2cc3ccc(N)cc3nc2c1 | 101% (inactive) and 3.42% (active) | 87% (inactive) and -2.76% (active) | -7.06% (active) | 6.72% (active) |  | 96.7% (inactive) and -1.28% (active) | -50.9% (active) | 84.3% (inactive) and 2.08% (active) | 113% (inactive) and 43.8% (inactive) | 
Nc1c2ccccc2nc2ccccc12 | 11.5% (inactive) and 41.9% (inactive) and 38.5% (inactive) | 2.61% (active) and 38.7% (inactive) and 40.4% (inactive) | 12.1% (inactive) and 36.8% (inactive) and 31.9% (inactive) | 11.3% (inactive) and 52.2% (inactive) and 47.3% (inactive) | -11.2% (active) and 2.59% (active) and 12% (inactive) | 69.1% (inactive) and 2.79% (active) | -49% (active) and -11.2% (active) and 30.2% (inactive) | -5.72% (active) and 20.6% (inactive) and 28.6% (inactive) | 25.5% (inactive) and 34.8% (inactive) and 50% (inactive) | -73.8% (active) and 7.85% (active) and 12.6% (inactive)
